# Laboratory results: PubChem BioAssay
# A number with no mark means an inactive call. Active and inactive are the calls of the source.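 How the source made its calls, unless noted: active means mean inhibition over 43.08%, the solvent-only control mean plus 3 SD; inactive means the rest.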
# What was measured:
# [1] = biological target: Nuclear receptor coactivator 3 (Homo sapiens) (UniProt Q9Y6Q9); experiment: SRC3 coactivator transcriptional activity inhibitors, confirmation, cell-based, luminescence, quadruplicate (AID 588792); settings: HEK293 GAL4-SRC3 luciferase reporter, at 3.6 µM, active compounds read high;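 further: 0% = DMSO treated cells and 100% = gossypol at 36 µM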
# [2] = tested on: transactivating tegument protein VP16 (Human herpesvirus 1), Gal4-VP16 luciferase reporter; experiment: VP16 transactivation inhibitors, counter-screen for SRC3 inhibitor project, cell-based, luminescence, high throughput (AID 588794; in the data active means inhibition above about 30%); settings: mammalian cells, VP16-driven luciferase reporter luminescence; at 3.6 µM; active compounds read high
# [3] = biological target: Nuclear receptor coactivator 1 (Homo sapiens) (UniProt Q15788); experiment: SRC1 coactivator transcriptional activity inhibitors, confirmation, cell-based, luminescence, quadruplicate (AID 588820;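 active means mean inhibition above 46.68%, the untreated control wells mean plus 3 SD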;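 further: 0% = DMSO wells and 100% = gossypol 36 µM treated wells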); settings: HEK293 GAL4-SRC1 luciferase reporter, at 3.6 µM, active compounds read high
# [4] = VP16 transactivation inhibitors, counter-screen for SRC1 inhibitor project, cell-based, luminescence, high throughput (AID 588824; in the data active means inhibition above about 25%); settings: cell-based VP16 transactivation luciferase luminescence; at 3.6 µM; active compounds read high
# Sequence of Nuclear receptor coactivator 1 (Homo sapiens) (Q15788 whole entry, looked up, the tested form may be a part): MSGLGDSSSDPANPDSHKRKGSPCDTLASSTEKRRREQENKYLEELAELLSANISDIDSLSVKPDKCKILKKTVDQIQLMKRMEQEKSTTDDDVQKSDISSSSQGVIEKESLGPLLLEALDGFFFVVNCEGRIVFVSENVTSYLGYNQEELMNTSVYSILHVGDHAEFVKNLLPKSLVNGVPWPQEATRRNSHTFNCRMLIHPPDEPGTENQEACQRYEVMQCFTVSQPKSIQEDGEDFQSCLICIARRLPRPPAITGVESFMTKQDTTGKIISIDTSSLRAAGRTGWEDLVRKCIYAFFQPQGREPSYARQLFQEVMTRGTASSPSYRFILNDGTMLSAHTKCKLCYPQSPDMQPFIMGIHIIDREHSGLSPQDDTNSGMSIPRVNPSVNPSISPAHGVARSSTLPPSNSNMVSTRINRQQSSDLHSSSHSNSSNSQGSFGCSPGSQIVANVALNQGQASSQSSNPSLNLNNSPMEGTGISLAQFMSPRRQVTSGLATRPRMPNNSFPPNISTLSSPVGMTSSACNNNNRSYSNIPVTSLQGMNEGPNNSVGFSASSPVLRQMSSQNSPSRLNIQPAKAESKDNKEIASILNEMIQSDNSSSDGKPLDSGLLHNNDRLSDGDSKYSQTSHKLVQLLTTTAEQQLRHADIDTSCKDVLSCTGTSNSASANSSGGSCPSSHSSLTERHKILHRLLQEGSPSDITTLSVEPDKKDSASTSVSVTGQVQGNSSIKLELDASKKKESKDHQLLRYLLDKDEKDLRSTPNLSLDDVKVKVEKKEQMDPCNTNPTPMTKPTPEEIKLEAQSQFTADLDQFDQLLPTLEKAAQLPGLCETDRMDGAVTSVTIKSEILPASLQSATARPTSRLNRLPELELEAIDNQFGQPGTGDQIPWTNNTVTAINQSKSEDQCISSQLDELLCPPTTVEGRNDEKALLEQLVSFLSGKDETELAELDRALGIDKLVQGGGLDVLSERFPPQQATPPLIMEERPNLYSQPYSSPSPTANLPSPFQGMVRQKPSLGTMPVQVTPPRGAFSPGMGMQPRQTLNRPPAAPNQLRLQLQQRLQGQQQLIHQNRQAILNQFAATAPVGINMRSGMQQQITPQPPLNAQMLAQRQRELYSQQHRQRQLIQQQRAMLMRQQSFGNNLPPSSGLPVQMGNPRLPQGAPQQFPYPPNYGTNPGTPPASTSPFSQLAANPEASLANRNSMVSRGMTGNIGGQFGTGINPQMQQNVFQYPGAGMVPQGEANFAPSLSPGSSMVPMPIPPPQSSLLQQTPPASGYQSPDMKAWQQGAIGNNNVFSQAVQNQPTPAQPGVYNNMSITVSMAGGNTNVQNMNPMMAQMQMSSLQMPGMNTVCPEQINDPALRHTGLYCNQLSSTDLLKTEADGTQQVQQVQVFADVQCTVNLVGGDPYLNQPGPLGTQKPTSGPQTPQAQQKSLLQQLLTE
# Sequence of Nuclear receptor coactivator 3 (Homo sapiens) (Q9Y6Q9 whole entry, looked up, the tested form may be a part): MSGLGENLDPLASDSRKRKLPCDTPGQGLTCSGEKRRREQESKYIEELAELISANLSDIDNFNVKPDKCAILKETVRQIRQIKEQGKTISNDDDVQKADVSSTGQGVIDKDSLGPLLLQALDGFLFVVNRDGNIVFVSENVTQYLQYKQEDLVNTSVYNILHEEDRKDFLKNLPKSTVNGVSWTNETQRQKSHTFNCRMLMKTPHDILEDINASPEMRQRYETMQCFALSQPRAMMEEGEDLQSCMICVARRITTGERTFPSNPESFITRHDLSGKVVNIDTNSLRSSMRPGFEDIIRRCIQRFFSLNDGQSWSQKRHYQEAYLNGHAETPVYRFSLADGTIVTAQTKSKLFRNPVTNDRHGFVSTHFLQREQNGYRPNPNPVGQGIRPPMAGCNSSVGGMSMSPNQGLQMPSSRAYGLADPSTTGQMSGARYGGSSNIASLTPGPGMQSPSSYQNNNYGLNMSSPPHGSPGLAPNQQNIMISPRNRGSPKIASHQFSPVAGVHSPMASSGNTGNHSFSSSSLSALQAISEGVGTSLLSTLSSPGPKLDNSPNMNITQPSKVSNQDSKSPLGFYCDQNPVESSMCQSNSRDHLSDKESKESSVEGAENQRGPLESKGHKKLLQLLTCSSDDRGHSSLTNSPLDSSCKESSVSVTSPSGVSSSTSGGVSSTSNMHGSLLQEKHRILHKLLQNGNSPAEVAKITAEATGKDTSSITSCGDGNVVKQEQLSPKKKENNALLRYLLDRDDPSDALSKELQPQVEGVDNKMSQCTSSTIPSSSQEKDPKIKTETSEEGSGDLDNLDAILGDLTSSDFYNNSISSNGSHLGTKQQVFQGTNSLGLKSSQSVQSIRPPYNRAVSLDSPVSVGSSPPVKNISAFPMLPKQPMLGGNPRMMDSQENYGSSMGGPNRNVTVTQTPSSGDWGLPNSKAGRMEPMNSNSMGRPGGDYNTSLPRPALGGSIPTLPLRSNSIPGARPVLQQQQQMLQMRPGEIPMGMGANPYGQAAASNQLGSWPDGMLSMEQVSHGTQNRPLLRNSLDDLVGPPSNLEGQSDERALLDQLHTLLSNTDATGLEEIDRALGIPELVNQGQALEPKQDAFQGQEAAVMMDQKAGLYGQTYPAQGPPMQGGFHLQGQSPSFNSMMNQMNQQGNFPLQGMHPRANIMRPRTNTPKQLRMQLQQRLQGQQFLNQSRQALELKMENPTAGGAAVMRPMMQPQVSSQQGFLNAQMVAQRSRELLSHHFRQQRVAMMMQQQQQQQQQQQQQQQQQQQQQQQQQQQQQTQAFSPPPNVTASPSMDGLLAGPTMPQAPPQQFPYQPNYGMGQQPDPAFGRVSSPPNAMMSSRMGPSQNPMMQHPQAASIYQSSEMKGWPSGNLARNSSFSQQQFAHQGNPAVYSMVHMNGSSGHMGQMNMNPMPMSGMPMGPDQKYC
SMILES,inhibition [1],inhibition [2],inhibition [3],inhibition [4]
O=C(Nc1nc(-c2ccccc2)cs1)c1ccc(N2CCOCC2)c([N+](=O)[O-])c1,56.2% (active),61.4% (active),15.3%,64.8% (active)
OCCNc1c2ccccc2nc2ccccc12,4.16%,40.4% (active),5.64%,42.2% (active)
O=C(/C(=C/c1ccc(Cl)cc1)c1nc2ccccc2[nH]1)c1cccs1,79.1% (active),61.9% (active),22.4%,49.5% (active)
Cc1cn([C@@H](CCCCNC(=O)OC(C)(C)C)C(=O)NCCCCCCCCCCC(=O)N2CCN(C(=O)OC(C)(C)C)CC2)nn1,12.4%,25.6%,4.04%,41.8% (active)
CCOc1ccc(-n2c(C)c(C(C)=O)c3cc(OC(C)=O)ccc32)cc1,67.3% (active),44.5% (active),65.8% (active),47.6% (active)
c1ccc(-c2noc(-c3ccc4ccccc4c3)n2)nc1,43.7% (active),19.2%,-79.6%,23.7%
COc1ccc(-c2cn[nH]c2-c2ccc(OC)cc2)cc1,59.5% (active),34.7% (active),38.7%,33.8% (active)
O=C(CNS(=O)(=O)Cc1ccccc1)NNc1ccccc1,3.12%,12.1%,12.8%,16.3%
Cc1ccc(C(=O)Nc2nc(-c3ccccn3)cs2)cc1S(=O)(=O)N1CCOCC1,17%,29%,13.8%,35.8% (active)
O=C1C(F)=CC(COC(c2ccccc2)(c2ccccc2)c2ccccc2)OC1n1cc(F)c(=O)[nH]c1=O (configuration not stated),66% (active),60.3% (active),-11.1%,62.1% (active)
Cn1c(/C=C/c2ccc(Cl)cc2)c([N+](=O)[O-])c(=O)n(C)c1=O,39.6%,35.7% (active),36.3%,28.6% (active)
COc1ccc(N/N=C(\C#N)C(=N)SCc2ccccc2)cc1,25.9%,34.2% (active),35.7%,29.5% (active)
CC(C)(C)OC(=O)NCCCC[C@H](NC(=O)c1nc[nH]c1C(=O)N[C@@H](CCCCNC(=O)OC(C)(C)C)C(=O)OC(C)(C)C)C(=O)OC(C)(C)C,-4.98%,-9.56%,-34.5%,-3.49%
COc1ccc2[nH]c(=O)c(CN(CCN3CCCC3)C(=O)Nc3ccccc3Cl)cc2c1,31.9%,20.4%,36%,18.6%
COC1CC(C)C(OC)c2cc(O)cc(c2O)NC(=O)C(C)=CC=CC(C)C(OC(N)=O)C(C)=CC(C)C1OC (configuration not stated),72.5% (active),80.2% (active),-2.07%,77% (active)
COc1cc2cncc(Cc3ccc(Cl)cc3)c2cc1OC,42.2%,40.7% (active),56.2% (active),39.4% (active)
COc1ccc(CNc2nn3c(-c4cccc(C(=O)N(C)C)c4)cnc3s2)cc1,50.3% (active),30.7% (active),51.7% (active),33.5% (active)
N=c1c2c(-c3ccccc3)c(-c3ccccc3)n(Cc3ccccc3)c2ncn1CCCO,12%,53.2% (active),42.6%,51% (active)
O=C(/C=C/c1ccc(OCCCF)cc1)Nc1ccnc(-c2cccnc2)n1,17.1%,11.1%,-25.6%,15.8%
C[n+]1c2n(c3ccccc31)N=C(c1ccccc1)CS2,4.94%,37.2% (active),-2.14%,35.1% (active)
COc1ccc(-n2cc(-c3ccccc3)[n+]3c2CCCCC3)cc1,24.8%,22%,16.8%,27.7% (active)
Cc1ccc(-c2n[nH]c(=S)n2/N=C/c2ccncc2)cc1,26%,19.3%,37.6%,28.7% (active)
CC1(C)CCSC(/C=C/c2ccccc2)=N1,62.4% (active),45.5% (active),46.1%,39.8% (active)
O=C(Nc1nc(-c2ccc3ccccc3c2)cs1)C1CCN(S(=O)(=O)c2cccs2)CC1,8.55%,32.2% (active),-6.77%,33.2% (active)
OCCNc1ncnc2ccc(Br)cc12,21.8%,30.6% (active),29.2%,16.2%
CC(=O)c1ccc(Nc2ncnc3ccc(Br)cc23)cc1,49.5% (active),39.7% (active),56.4% (active),37.8% (active)
CCOc1cc(Br)cc(/C=N/NC(=O)c2cccnc2)c1O,33%,44.3% (active),27.3%,36.9% (active)

SMILES,inhibition [1],inhibition [2],inhibition [3],inhibition [4]
COc1ccc(/C=C2\N=C(C(C)(C)C)OC2=O)c(OC)c1,9.73%,19.2%,10%,3.16%
CC(=O)N(C(C)=O)c1ncc2c([nH]c3ccccc32)c1C#N,47.9% (active),30.6% (active),48.5% (active),26.8% (active)
CCCOc1ccc(/C=N/Nc2ccccc2[N+](=O)[O-])c(O)c1,27.7%,5%,-59.5%,-39.9%
C/C(=N\Nc1ccc2nncn2n1)c1ccccn1,70.3% (active),65.5% (active),62% (active),56.6% (active)
CN(c1ncnc(N)c1[N+](=O)[O-])C1CCS(=O)(=O)C1 (configuration not stated),55.2% (active),35.7% (active),52.7% (active),34.1% (active)
COc1ccc(-n2cnc3c(sc4nccc(N(C)C)c43)c2=O)cc1,40.1%,22.4%,33.3%,11.8%
CCCCC(=O)NC(c1ccc(C(C)C)cc1)c1ccc2cccnc2c1O (configuration not stated),62% (active),61.1% (active),58.2% (active),66% (active)
COc1ccc2c(c1OC)C(=O)N1c3ccccc3C(=O)N(c3ccc(F)cc3)C21 (configuration not stated),7.69%,4.54%,-3.13%,3.89%
Cc1ccc(C2NC(=O)CCC2[N+](=O)[O-])cc1 (configuration not stated),-3.62%,-1.77%,-9.25%,-3.26%
CN=C1S/C(=C\c2cc(C)n(-c3ccccc3F)c2C)C(=O)N1C,-15.3%,-38.2%,-105%,-68%
CCCCOC(=O)c1[nH]c2c(c1C)C(=O)CC(c1cc(OC)c(OC)c(OC)c1)C2 (configuration not stated),8.2%,28%,-1.5%,32.1% (active)
O=C(N/N=C/c1cc(Cl)ccc1O)c1ccc(Br)cc1,55.7% (active),40.1% (active),23.3%,38.4% (active)
COc1ccc2cc3c(N)nn(C(=O)c4ccc(Cl)c([N+](=O)[O-])c4)c3nc2c1,70.2% (active),39.4% (active),56.7% (active),36.5% (active)
Cc1ccc(S(=O)(=O)N2CCN(S(C)(=O)=O)CC2)cc1,24.1%,19.9%,-0.28%,6.89%
O=[N+]([O-])c1ccc(Oc2ccc(F)cc2)c2ccncc12,46.8% (active),36% (active),47.6% (active),35.4% (active)
CCOC(=O)N=Nc1c2ccccc2c2nc3no[nH]c3nc12,95.7% (active),93.1% (active),88.3% (active),92.4% (active)
CCOC(=O)C(=Cc1ccccc1)C(=O)c1ccccc1,21.3%,33.6% (active),10.6%,28.7% (active)
O=C(NC(=O)N1CCN(c2cccc(Cl)c2)CC1)c1ccccc1,23.9%,43.6% (active),17.9%,41.2% (active)
CN1CC(=O)N2C(c3ccc(Cl)cc3)c3[nH]c4ccccc4c3C[C@H]2C1=O (some centres not stated),41.6%,29.5% (active),25%,33.9% (active)
CC(C)c1ccc(-c2csc(NC(=O)c3cccs3)c2C(=O)O)cc1,8.33%,18.6%,-2.31%,33.9% (active)
C#CC[N+](C)(C)CCCCCCCCCC,18.6%,23.2%,9.87%,16.1%
Cc1nc(N)c(CC(Br)CBr)c(Cl)n1 (configuration not stated),31.8%,35.4% (active),44.4%,28.9% (active)
O=C(N/N=C/c1cc([N+](=O)[O-])ccc1O)c1cccc(N2CCCC2=O)c1,15.9%,14.3%,34.5%,4.04%
CC(C)c1ccc(-c2csc3ncnc(N4CCN(C)CC4)c23)cc1,42.1%,35.5% (active),42.8%,32.9% (active)
C=CCOc1ccccc1CNc1ccc2c(c1)OCCO2,25.2%,12.4%,-17.1%,-30.1%
COc1ccc(C)cc1N=Nc1ccc(O)c2ncccc12,9.14%,-10.3%,-18.4%,0.73%
